Targets with a hit are over-represented here; the source holds about 7,900 in all. About 0.6% of all pairs of compound and target were hits.
The targets below were run with C1=CC=C(C=C1)C2=NC(=C(N2)C3=CC=NC=C3)C4=CC(=C(C=C4)Cl)O (assay: log2 fold change, soluble protein after heating vs DMSO (PISA); higher = thermal stabilisation; K562 cells, 10 uM, 30 min; active = over 0.2 and 3.5 SD of the protein, either way, in both replicates (recomputed)).
In short: (§1)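 Aliquots of K562 cells (2×10^6 cells/mL) treated with 10 μM compound for 30 min were heated for 3 min over 48°C-58°C. After pooling and extraction in PBS with 0.5% NP-40 at 4°C, soluble protein from a 21,000xg, 90 min spin was quantified by TMTpro 16plex LC-MS/MS with channel sums equalised. Thermal stability is expressed against control samples, from duplicates, as a log2 fold change.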

UniProt Q93009, sequence (Q93009 whole entry, looked up): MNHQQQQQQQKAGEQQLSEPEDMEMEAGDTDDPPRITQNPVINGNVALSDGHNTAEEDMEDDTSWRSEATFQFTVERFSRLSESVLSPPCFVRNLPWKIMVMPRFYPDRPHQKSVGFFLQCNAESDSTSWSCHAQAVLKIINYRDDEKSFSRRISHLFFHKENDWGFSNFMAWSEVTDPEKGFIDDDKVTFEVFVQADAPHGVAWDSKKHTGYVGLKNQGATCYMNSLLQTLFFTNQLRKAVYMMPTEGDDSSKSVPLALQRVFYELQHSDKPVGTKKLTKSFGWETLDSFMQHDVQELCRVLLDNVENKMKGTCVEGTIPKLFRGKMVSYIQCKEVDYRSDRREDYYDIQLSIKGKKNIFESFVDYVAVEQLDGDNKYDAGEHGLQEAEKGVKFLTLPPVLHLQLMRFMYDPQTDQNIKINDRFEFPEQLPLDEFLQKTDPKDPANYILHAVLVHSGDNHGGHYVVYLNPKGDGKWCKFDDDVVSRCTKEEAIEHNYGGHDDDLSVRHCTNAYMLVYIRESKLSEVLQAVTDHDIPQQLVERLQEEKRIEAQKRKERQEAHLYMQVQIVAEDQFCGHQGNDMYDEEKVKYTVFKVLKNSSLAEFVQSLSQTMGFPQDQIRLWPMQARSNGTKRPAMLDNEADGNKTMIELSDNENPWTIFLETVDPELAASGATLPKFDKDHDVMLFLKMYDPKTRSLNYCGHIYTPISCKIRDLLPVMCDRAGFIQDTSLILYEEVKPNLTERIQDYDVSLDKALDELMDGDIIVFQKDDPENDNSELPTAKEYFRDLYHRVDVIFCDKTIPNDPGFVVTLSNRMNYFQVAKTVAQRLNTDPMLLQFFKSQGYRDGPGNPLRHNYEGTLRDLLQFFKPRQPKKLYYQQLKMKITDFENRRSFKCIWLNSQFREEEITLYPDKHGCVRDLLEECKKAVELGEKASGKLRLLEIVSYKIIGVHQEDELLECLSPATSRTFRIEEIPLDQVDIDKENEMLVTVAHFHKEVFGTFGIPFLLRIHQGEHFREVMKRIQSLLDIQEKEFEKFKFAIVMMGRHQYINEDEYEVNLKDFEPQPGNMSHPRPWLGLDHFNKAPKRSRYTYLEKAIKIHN
UniProt P12956, sequence (P12956 whole entry, looked up): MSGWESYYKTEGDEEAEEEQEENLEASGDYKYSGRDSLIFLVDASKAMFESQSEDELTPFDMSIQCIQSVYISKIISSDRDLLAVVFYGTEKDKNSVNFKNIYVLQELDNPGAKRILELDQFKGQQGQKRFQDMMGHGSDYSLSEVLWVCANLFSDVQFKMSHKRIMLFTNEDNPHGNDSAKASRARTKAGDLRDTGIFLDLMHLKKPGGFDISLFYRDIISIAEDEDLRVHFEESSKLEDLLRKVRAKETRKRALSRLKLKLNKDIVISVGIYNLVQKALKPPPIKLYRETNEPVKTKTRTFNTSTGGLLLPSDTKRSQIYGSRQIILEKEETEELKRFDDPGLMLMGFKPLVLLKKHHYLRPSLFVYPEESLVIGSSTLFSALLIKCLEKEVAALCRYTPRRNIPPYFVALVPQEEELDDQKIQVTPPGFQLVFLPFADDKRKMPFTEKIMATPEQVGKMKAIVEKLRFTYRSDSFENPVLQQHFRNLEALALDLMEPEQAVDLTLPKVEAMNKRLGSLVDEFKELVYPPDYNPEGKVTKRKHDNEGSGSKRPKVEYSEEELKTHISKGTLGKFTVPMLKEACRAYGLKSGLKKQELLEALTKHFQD
UniProt Q9NX61, sequence (Q9NX61 whole entry, looked up): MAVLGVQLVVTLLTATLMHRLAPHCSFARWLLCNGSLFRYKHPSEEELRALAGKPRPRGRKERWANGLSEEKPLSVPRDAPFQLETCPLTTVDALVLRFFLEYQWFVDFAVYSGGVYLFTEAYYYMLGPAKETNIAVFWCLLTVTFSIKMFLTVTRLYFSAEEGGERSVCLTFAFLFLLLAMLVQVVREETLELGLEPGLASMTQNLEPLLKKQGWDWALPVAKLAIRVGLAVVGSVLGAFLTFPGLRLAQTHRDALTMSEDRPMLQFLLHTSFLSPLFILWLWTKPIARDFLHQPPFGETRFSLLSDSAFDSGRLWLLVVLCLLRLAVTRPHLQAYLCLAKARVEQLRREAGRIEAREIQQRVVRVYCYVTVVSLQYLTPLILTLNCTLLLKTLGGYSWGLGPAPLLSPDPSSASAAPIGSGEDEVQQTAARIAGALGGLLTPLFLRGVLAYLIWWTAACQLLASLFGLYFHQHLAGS
UniProt P49815, sequence (P49815 whole entry, looked up): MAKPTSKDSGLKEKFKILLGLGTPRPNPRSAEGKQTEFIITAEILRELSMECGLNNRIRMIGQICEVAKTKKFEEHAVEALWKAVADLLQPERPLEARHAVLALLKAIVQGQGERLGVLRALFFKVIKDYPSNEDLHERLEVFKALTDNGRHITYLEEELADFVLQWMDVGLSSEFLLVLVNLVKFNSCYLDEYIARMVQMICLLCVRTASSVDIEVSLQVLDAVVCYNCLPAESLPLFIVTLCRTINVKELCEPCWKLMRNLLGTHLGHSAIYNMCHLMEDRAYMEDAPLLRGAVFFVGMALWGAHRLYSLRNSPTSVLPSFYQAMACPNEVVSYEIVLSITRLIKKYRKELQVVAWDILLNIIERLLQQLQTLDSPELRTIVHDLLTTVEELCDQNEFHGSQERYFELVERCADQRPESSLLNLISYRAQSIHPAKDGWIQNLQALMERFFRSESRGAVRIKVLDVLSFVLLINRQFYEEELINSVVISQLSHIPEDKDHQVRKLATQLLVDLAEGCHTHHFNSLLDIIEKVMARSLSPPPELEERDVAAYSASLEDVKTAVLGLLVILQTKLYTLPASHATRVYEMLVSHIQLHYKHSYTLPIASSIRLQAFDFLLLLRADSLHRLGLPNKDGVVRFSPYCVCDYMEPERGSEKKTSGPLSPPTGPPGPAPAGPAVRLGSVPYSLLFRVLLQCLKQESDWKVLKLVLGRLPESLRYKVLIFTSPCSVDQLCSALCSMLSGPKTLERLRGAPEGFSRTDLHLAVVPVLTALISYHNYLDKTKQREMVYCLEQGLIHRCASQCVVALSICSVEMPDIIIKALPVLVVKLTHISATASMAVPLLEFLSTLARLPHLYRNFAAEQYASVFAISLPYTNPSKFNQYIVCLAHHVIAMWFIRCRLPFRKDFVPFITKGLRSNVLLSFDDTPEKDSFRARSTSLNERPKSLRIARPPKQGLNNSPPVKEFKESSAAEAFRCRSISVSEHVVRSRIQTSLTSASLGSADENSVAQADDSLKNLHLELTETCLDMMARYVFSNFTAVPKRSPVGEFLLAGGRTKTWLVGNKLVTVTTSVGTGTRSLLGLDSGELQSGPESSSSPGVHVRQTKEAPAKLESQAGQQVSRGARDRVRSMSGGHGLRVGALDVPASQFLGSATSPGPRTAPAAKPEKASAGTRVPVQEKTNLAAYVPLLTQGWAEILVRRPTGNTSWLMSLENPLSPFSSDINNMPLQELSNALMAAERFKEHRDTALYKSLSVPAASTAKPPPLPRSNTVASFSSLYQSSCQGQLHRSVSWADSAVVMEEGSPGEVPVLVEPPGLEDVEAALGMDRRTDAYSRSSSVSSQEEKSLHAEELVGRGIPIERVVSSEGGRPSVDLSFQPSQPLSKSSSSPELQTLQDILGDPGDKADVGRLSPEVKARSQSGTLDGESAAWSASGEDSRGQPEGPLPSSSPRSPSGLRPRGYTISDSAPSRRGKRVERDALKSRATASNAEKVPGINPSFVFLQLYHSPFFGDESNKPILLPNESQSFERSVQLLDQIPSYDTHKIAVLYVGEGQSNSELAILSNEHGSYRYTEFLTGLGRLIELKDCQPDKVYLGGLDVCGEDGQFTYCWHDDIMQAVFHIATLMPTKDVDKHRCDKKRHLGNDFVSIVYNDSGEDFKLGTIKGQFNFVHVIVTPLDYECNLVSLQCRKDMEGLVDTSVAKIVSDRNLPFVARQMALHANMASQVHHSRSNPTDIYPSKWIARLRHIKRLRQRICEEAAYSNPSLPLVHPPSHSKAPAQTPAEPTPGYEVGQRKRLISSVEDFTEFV
UniProt O43617, sequence (O43617 whole entry, looked up): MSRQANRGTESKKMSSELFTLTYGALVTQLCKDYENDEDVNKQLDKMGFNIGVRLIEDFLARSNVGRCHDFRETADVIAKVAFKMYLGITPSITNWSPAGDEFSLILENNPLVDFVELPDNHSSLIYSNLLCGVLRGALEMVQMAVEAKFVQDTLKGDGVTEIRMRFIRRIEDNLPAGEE
UniProt Q13263, sequence (Q13263 whole entry, looked up): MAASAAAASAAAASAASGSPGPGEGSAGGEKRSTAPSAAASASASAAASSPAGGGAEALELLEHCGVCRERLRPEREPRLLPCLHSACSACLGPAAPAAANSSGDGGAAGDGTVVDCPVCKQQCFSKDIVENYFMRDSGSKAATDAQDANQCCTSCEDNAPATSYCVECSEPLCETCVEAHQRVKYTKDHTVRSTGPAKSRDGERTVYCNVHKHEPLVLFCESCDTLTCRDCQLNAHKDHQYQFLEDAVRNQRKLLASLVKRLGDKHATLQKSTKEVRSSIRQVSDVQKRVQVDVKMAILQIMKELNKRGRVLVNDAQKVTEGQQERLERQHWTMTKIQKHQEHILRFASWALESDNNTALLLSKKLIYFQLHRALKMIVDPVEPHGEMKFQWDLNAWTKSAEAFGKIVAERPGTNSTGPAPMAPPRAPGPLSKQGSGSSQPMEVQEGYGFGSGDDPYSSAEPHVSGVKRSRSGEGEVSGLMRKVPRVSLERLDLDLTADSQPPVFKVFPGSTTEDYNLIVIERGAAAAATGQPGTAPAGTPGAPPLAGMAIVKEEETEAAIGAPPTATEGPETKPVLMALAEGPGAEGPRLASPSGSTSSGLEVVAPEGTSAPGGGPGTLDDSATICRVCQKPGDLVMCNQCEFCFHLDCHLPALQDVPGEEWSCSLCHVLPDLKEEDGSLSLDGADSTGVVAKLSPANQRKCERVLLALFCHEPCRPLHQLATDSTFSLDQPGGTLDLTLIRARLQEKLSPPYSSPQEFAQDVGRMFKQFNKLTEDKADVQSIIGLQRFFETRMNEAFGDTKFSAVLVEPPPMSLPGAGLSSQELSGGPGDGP

log2 fold change, inactive:
TRAPPC13 isoform 5 (UniProt A5PLN9) 0
TUBA4A (UniProt P68366) -0.037
TMEM104 (UniProt Q8NE00) 0.013
XPOT (UniProt O43592) -0.047
XRCC1 (UniProt P18887) -0.035
USP7 (UniProt Q93009) 0.068
WASHC2C, A0A096LPC5 0.111
TMEM9B (UniProt Q9NQ34) -0.016
TP53BP1 isoform 2 (UniProt Q12888) -0.024
UFD1 isoform 1 (UniProt Q92890) -0.01
USP14 (UniProt P54578) 0.02
WDR62 isoform 4 (UniProt O43379) -0.05
WDR7 (UniProt Q9Y4E6) 0.099
USO1 isoform 2 (UniProt O60763) 0.004
UBLCP1 (UniProt Q8WVY7) -0.019
TMEM161A (UniProt Q9NX61) 0.029
XPO1 (UniProt O14980) 0.051
VAMP7 (UniProt P51809) 0.065
VTA1 (UniProt Q9NP79) -0.02
TRAPPC3 (UniProt O43617) -0.047
UBE2J1 (UniProt Q9Y385) 0.043
TMEM223 (UniProt A0PJW6) -0.007
XRCC6 (UniProt P12956) -0.023
UBE4B isoform 4 (UniProt O95155) 0.026
USP48 isoform 8 (UniProt Q86UV5) 0.049
WNK1 isoform 7 (UniProt Q9H4A3) -0.046
TRIM28 (UniProt Q13263) -0.023
WEE1 (UniProt P30291) -0.177
TSC2 (UniProt P49815) 0.06
UPF3B (UniProt Q9BZI7) -0.019

What follows are targets tested with C1=CC=C2C(=C1)C3=NNC4=CC=CC(=C43)C2=O in the same assay as above.
In short: as §1

log2 fold change, inactive:
TMEM219 (UniProt Q86XT9) 0.006
TRAPPC13 isoform 5 (UniProt A5PLN9) -0.038
TUBA4A (UniProt P68366) 0.027
TMEM104 (UniProt Q8NE00) -0.015
XPOT (UniProt O43592) -0.026
XIAP (UniProt P98170) -0.002
XRCC1 (UniProt P18887) 0.042
USP7 (UniProt Q93009) 0.085
WASHC2C, A0A096LPC5 -0.071
TMEM9B (UniProt Q9NQ34) -0.016
TP53BP1 isoform 2 (UniProt Q12888) -0.078
UFD1 isoform 1 (UniProt Q92890) -0.021
USP14 (UniProt P54578) 0.015
WDR62 isoform 4 (UniProt O43379) -0.041
TMEM106B (UniProt Q9NUM4) 0.003
WDR7 (UniProt Q9Y4E6) 0.028
USO1 isoform 2 (UniProt O60763) -0.028
UBLCP1 (UniProt Q8WVY7) 0.038
TMEM161A (UniProt Q9NX61) -0.006
TMEM164 (UniProt Q5U3C3) 0.017
UBE2J2 isoform 3 (UniProt Q8N2K1) -0.039
XPO1 (UniProt O14980) -0.036
VAMP7 (UniProt P51809) -0.001
VTA1 (UniProt Q9NP79) 0.029
TRAPPC3 (UniProt O43617) -0.018
UBE2J1 (UniProt Q9Y385) 0.036
TMEM223 (UniProt A0PJW6) 0.01
XRCC6 (UniProt P12956) -0.036
UBE4B isoform 4 (UniProt O95155) -0.013
USP48 isoform 8 (UniProt Q86UV5) -0.049
WNK1 isoform 7 (UniProt Q9H4A3) 0.021
TRIM28 (UniProt Q13263) 0.004
WEE1 (UniProt P30291) 0.037
TSC2 (UniProt P49815) 0.063
UFM1 isoform 2 (UniProt P61960) -0.003
UPF3B (UniProt Q9BZI7) -0.016

What follows are targets tested with C1CCN(C1)C(=O)NC2=CC=CC(=C2)NC3=NC=C(C(=N3)NCCC4=CN=CN4)Br in the same assay as above.
In short: as §1

log2 fold change, inactive:
TMEM219 (UniProt Q86XT9) 0.042
TRAPPC13 isoform 5 (UniProt A5PLN9) -0.005
TUBA4A (UniProt P68366) -0.015
XPOT (UniProt O43592) -0.005
XIAP (UniProt P98170) -0.024
XRCC1 (UniProt P18887) 0.043
USP7 (UniProt Q93009) -0.04
WASHC2C, A0A096LPC5 -0.069
TMEM9B (UniProt Q9NQ34) -0.006
TP53BP1 isoform 2 (UniProt Q12888) -0.057
UFD1 isoform 1 (UniProt Q92890) -0.036
USP14 (UniProt P54578) -0.016
WDR62 isoform 4 (UniProt O43379) 0
TMEM106B (UniProt Q9NUM4) -0.064
WDR7 (UniProt Q9Y4E6) -0.009
USO1 isoform 2 (UniProt O60763) 0.033
UBLCP1 (UniProt Q8WVY7) 0.035
TMEM161A (UniProt Q9NX61) -0.067
TMEM164 (UniProt Q5U3C3) -0.042
UBE2J2 isoform 3 (UniProt Q8N2K1) -0.145
XPO1 (UniProt O14980) 0.002
VAMP7 (UniProt P51809) 0.001
VTA1 (UniProt Q9NP79) 0.01
TRAPPC3 (UniProt O43617) 0.008
UBE2J1 (UniProt Q9Y385) -0.097
TMEM223 (UniProt A0PJW6) 0.007
XRCC6 (UniProt P12956) -0.043
UBE4B isoform 4 (UniProt O95155) -0.008
USP48 isoform 8 (UniProt Q86UV5) -0.103
WNK1 isoform 7 (UniProt Q9H4A3) -0.028
TRIM28 (UniProt Q13263) -0.013
WEE1 (UniProt P30291) -0.085
TSC2 (UniProt P49815) -0.001
UFM1 isoform 2 (UniProt P61960) 0.08
UPF3B (UniProt Q9BZI7) 0.117

From the supplement of paper PMC10849652
